Rows were chosen to be rich in hits. Some 0.45% of all compounds tested hit in one or more screens of this group.
GoLoco inh red – inhibitors of human Gai1-RGS12 GoLoco interaction (red fluorophore) | P63096 | Gai1:RGS12 GoLoco peptide FP, rhodamine, 10 min | Potency, µM (highest dose often 61.6 µM), without a hit: at the top dose activity, negative = inhibition, hits mostly inhibitors | 0.44% of 230,000 active | AID 880; active means well fitted inhibition curve with a large enough effect, not every such curve was filed as active; inactive means no such curve, though single readings can be large or run the other way; further: potency means the concentration at half of the fitted maximal effect; on the % scale 0 is the no-effect control and ±100 the full control effect; nearly all actives have a fitted effect of over 30% in size
ERG-DNA inh – blocks human ERG Ets domain binding to DNA. AID 624246. 0.028% of 370,000 active. P11308. Potency, µM (highest dose often 76.9 µM), for the others: at the top dose FP activity, negative = inhibition, usual class: inhibitors. fluorescence polarization, His-ERG Ets domain / labelled DNA; active means well fitted inhibition curve with a large enough effect in the polarisation, with a control signal flat; inconclusive means small, poorly fitted or top-dose-only effect, or effect the other way, or a change in a side signal; inactive means no such curve, though single readings can be large or run the other way; the % refers to the polarisation;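 further: polarization taken with two DNA probes labelled with fluorescein and Texas red; potency means the concentration at half of the fitted maximal effect; % of control where 0% means no effect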
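His-tagged ERG Ets domain (1 uM in the protein solution; 300mM KCl, 50mM Tris-HCl, 1mM EDTA, 1mM DTT, pH 7.5) received compound, then a probe mix of 5 nM fluorescein-DNA and 100nM Texas-615-DNA. Fluorescence polarization was read for both dyes.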
Integrin act MD – activates integrin-mediated alleviation for muscular dystrophy | alpha7betagal myoblasts, beta-gal FDG fluorescence, 48 h | Potency, µM (doses to about 38.3 µM), for the others: at the top dose activation, actives largely listed as activators | 0.064% of 350,000 active | AID 624291;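 further: potency means the concentration at half of the fitted maximal effect; 100% = response of the positive control SU9516; nearly all actives have a fitted effect of over 60% in size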
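Alpha7betagal+/- myoblasts (passage 13) were plated 16-24 hr, then exposed to compounds (1:260 dilution of DMSO stock) for 48 hours at 37C. After MPER lysis, β-galactosidase reporter activity was read as FDG fluorescence (ex 480/em 540) after 30 minutes.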
TRb-SRC2 inh – inhibitors of human thyroid hormone receptor beta-SRC2 interaction; P10828; AID 1469; TRbeta-SRC2 peptide binding, fluorescence polarization; receptor liganded with 1 µM T3; Potency, µM (highest dose often 106 µM), inactives show at the highest dose activity change, negative = inhibition, usual class: inhibitors; 0.065% of 280,000 active;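 further: potency means the concentration at half of the fitted maximal effect; plate controls were bound peptide for no effect and peptide without receptor for full effect; nearly all actives have a fitted effect of over 50% in size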
Target sequence (P10828 whole entry, looked up): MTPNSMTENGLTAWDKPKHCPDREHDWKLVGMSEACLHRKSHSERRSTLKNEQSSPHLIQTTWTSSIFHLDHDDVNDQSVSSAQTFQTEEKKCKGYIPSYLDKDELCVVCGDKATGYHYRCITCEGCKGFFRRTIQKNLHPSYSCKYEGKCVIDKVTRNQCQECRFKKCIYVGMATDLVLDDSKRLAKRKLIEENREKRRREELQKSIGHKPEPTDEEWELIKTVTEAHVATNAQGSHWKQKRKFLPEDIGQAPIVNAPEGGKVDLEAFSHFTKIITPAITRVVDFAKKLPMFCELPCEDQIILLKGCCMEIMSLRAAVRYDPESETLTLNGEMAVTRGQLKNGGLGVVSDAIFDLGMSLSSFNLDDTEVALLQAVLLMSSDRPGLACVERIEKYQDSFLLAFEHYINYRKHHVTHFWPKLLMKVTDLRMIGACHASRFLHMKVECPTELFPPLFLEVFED
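Polarization signal, normalized between peptide-alone and full complex controls, measured compound effects on T3-liganded human TRb LBD (0.6 uM) binding 20 nM Texas Red SRC2 peptide after 5 hr.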
TR SRC2 fluor cs – counter-screen for TRb-SRC2 inhibitors: fluorescence interference; TRb/SRC2 Texas Red total fluorescence interference; Potency, µM (doses to about 106 µM), inactives show top-dose fluorescence change, negative = quenching; 0.29% of 280,000 active; active means well fitted curve in either direction with a large enough effect; inconclusive means small, poorly fitted or top-dose-only effect; further: potency means the concentration at half of the fitted maximal effect; on the % scale 0 is the no-effect control and ±100 the full control effect
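Human TRβ ligand-binding domain (0.6 uM) and Texas Red SRC2 peptide (20 nM) in Tris buffer with 1 uM T3 and 5% DMSO were incubated with pinned compound for 5 hr at ambient temperature. Total fluorescence was computed as S + 2P (555/632 nm).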
CBFb RUNX1 block – inhibitors of human CBF-beta and RUNX1 interaction | Potency, µM (doses to about 59.8 µM), without a hit: at the highest dose activity, negative = inhibition, hits mostly inhibitors | AlphaScreen CBFb-His/RUNX1-biotin binding, biochemical | 230,000 tested, under 10 active; further: % of control where 0% means no effect
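AlphaScreen proximity signal reports loss of binding between His-tagged CBF-beta and biotin-labelled RUNX1, each at 30 nM. Proteins are pre-associated for 20 minutes, compounds added for 15 minutes, then beads for 90 minutes, all at ambient temperature.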
Numbers without * were called inactive; ? = inconclusive; . = no result shown; ! = not active in a repeat; [ ] = another dose, or the depositor's remark. Unless noted, the call rests on the fitted dose curve; in most records, active means well fitted curve in the direction sought with a large enough effect; inconclusive means small, poorly fitted or top-dose-only effect, or another doubt; inactive means no such curve, though single readings can be large; an effect the other way counts as inactive or inconclusive.

SMILES | GoLoco inh red | ERG-DNA inh | Integrin act MD | TRb-SRC2 inh | TR SRC2 fluor cs | CBFb RUNX1 block
CCOc1cccc(CNc2ccc(O)cc2)c1OCc1ccc(Cl)cc1Cl | -3% | ? | 0% | 25µM* | 4% | -18%
COc1cc(C(C)C)c2c(c1)S(=O)(=O)N(COc1cc(=O)n3cccc(OCCN4CCCCC4)c3n1)C2=O | . | . | . | 4% | -17% | 3%
CCn1cc(S(=O)(=O)c2ccccc2)c(=O)c2cc(F)c(N3CCN(c4ccccc4)CC3)cc21 | . | 4% | . | ? | 56µM*[quencher] | .
CC1Cc2ccccc2N1c1ncnc(N)c1[N+](=O)[O-] (configuration not stated) | 7% | -3% | ? | 2% | -1% | 2%
CC(C)CN(c1ccccc1)S(=O)(=O)c1nnc(NC(=O)C2CCCCC2)s1 | . | 1% | . | -17% | 4.5µM*[quencher] | .
CNC(=O)/C(=C\c1cccc(Oc2ccccc2)c1)NC(=O)c1ccccc1 | 5% | 3% | 11µM* | 3% | 7% | 10%
COc1cc(CC(=O)OCC(=O)Nc2cc([N+](=O)[O-])ccc2F)cc(OC)c1OC | -16% | 3% | 8% | -26%[53 µM] | 1000µM*[quencher] | -5%
CC1=C(C(=O)O)N2C(=O)C(NC(=O)C(N)c3ccccc3)C2SC1 (configuration not stated) | 2% | . | . | 2% | -1% | -7%
Cc1ccc2occ(CC(=O)N(Cc3ccc(Cl)cc3)Cc3ccco3)c2c1 | . | -5% | . | ? | 0.35µM*[quencher] | .
Cc1cc(N2CCOCC2)nc2ccc(NC(=S)NCc3ccc4c(c3)OCO4)cc12 | -1% | -6% | 10µM* | 6% | -1% | -5%
Cc1cc2cc3c(=O)[nH]c(=O)nc-3n(CC(O)C(O)C(O)CO)c2cc1C (configuration not stated) | . | . | -18% | . | . | .
CC(=O)Nc1ccc(NC(=O)/C=C/c2cccc(C(F)(F)F)c2)cc1 | -12% | 5% | 0% | ? | 3.2µM*[quencher] | -3%
Cc1ccc(/C=C2/SC(=S)N(C3CCCCC3)C2=O)o1 | . | 35% | 10% | . | . | .
Cc1ccc2c(c1)c(C)cc[n+]2Cc1ccccc1 | . | 3% | -45% | 4% | 1% | 2%
COc1ccccc1N1CCN(c2ccc3ccccc3n2)CC1 | . | 3% | 8% | . | . | .
CCN1/C(=C2\OC(=S)N(C)C2=O)C=Cc2ccccc21 | 31% | 4% | -4% | ? | 2% | -12%
NCCCCCCNc1nc2c(N)ncnc2n1[C@@H]1O[C@@H]2COP(=O)(O)O[C@H]2[C@H]1O | . | . | . | -2% | 0% | -5%
O=C(Nc1ccc(S(=O)(=O)Nc2nccs2)cc1)c1ccc(F)cc1 | . | -7% | -16% | . | . | .
CC1(OC(=O)C2CCCC2)C(=O)C=C2C=C(c3ccsc3)N(C(CO)CO)C=C2C1=O (configuration not stated) | -5%[14.2 µM] | 28µM* | -10% | 4%[11.2 µM] | -1%[11.2 µM] | 12%[13.1 µM]
CC1=C(C(=O)Nc2ccc(C)cc2C)C(c2ccccc2)n2nc(SCC(=O)c3ccc(C)cc3)nc2N1 (configuration not stated) | . | 4% | . | -10% | 0% | .
CCOCCCNC1=C(Cl)C(=O)c2ccccc2C1=O | 3.2µM* | 10% | 30% | 2% | -2% | ?
Cc1c(C(=O)Nc2ccccc2)sc2nc(-c3cc4ccccc4oc3=O)[nH]c(=O)c12 | . | 0% | . | -2% | 282µM*[quencher] | .
Cc1nc2ccccc2c(=O)n1/N=C/c1ccc(N(C)C)cc1 | 2% | . | 1% | 2% | -4% | -9%
CCN1CCN(Cc2nc3cc(NC(=O)c4cccc([N+](=O)[O-])c4)ccc3n2CC)CC1 | . | -6% | . | -26% | 2.8µM*[quencher] | .
Cc1nccc(-c2ccc(-n3cnc4ccccc43)cc2)n1 | 4% | 6% | -1% | 0% | -5% | -1%
SMILES | GoLoco inh red | ERG-DNA inh | Integrin act MD | TRb-SRC2 inh | TR SRC2 fluor cs | CBFb RUNX1 block
Cc1cc(C)c(C#N)c(=N)o1 | 22µM* | . | 9% | -1% | -2% | -6%
COc1ccc(C(=O)C2C3C4COC(O4)C(=O)C3C3C=Cc4ccccc4N32)c(OC)c1 (configuration not stated) | 95% | . | . | 7.1µM* | 22µM*[fluorescent] | -26%[21.7 µM]
COc1cccc(C(=O)CC2c3c(c(Br)c4c(c3OC)OCO4)CCN2C)c1 (configuration not stated) | -3% | . | . | 4% | -1% | 17%
COc1cccc2c1C(=O)c1c(O)c3c(c(O)c1C2=O)CC(O)(C(C)=O)CC3OC1CC(N(C)C)C(O)C(C)O1 (configuration not stated) | . | 1µM* | ? | . | . | .
Cc1ccccc1C(=O)NC1(C(F)(F)F)N=C(c2ccccc2)N(Cc2ccccc2)C1=O (configuration not stated) | . | 1% | . | -3% | 10µM*[quencher] | .
CO/N=C1\C[C@]2(C[C@@H]3C[C@@H](C/C=C(\C)C[C@@H](C)/C=C/C=C4\CO[C@@H]5[C@H](O)C(C)=C[C@@H](C(=O)O3)[C@]45O)O2)O[C@H](/C(C)=C/C(C)C)[C@H]1C | . | . | . | 7%[201 µM] | 0%[201 µM] | .
CC(C)c1ccc2cc(C(C)C)ccc2c1 | . | . | . | -2%[201 µM] | 3%[201 µM] | .
ICCc1ccccc1 | 3.2µM* | . | . | 1% | -1% | 4%[21.7 µM]
C=CCCCCCCCCC=O | . | . | . | -5%[201 µM] | -1%[201 µM] | .
C=C(C)C(=O)OCCCCCCCCCCCCCCCC | . | . | . | -3%[201 µM] | -2%[201 µM] | .
O=c1c(-c2cc(-c3ccccc3)nc3c2COc2ccccc2-3)coc2ccc(Cl)cc12 | . | -2% | . | -8% | 20µM*[quencher] | .
CCOc1ccccc1-c1nnc2n1N=C(c1cc(OC)ccc1OC)CS2 | . | . | . | -5% | 0% | 8%

Screening data: PubChem, National Center for Advancing Translational Sciences (NCATS)
